Compounds with a hit are over-represented: about 3.7% of the library has one in this group of screens.
FadD28 FP inh: inhibitors of FadD28 bisubstrate probe binding, primary screen, biochemical, fluorescence polarization, single point; AID 588549, 2011; hit rate 0.22% among 360,000; Mycobacterium tuberculosis FadD28 fatty-acid-AMP ligase; inhibition, % at 12.5 µM; in the data active means inhibition above about 8.5%, passing the limit was not always enough; inconclusive means no clear call, values can overlap the other calls
UGM FP inh: M. tuberculosis UGM enzyme inhibitors, primary screen, biochemical, fluorescence polarization, single point | hit rate 0.06% among 320,000 | AID 504406, 2011 | UDP-galactopyranose mutase (Mycobacterium tuberculosis (strain ATCC 25618 / H37Rv)), … | inhibition, % at 10 µM | purified UGM, fluorescence polarization probe displacement; in the data active means inhibition above about 10%, passing the limit was not always enough; inconclusive means no clear call, values can overlap the other calls
Target sequence (P9WIQ1 whole entry, looked up): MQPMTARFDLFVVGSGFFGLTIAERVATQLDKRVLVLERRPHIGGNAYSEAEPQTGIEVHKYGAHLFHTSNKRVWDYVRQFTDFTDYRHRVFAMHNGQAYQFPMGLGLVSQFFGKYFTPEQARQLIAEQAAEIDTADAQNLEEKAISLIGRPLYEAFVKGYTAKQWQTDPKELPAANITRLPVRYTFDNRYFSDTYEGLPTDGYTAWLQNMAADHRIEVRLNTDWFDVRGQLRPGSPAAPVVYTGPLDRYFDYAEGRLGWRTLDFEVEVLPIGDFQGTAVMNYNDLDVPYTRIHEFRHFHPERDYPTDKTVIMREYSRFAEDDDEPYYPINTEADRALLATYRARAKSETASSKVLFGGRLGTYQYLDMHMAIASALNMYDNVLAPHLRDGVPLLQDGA
Rv3671c protease: Rv3671c serine protease inhibitors, primary screen, biochemical, fluorescence polarization, M. tuberculosis H37Rv. inhibition, % at 5.96 µM. hit rate 0.048% among 320,000. AID 2606, 2010; in the data active means inhibition above about 38%;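 further: extracellular domain of Rv3671c used as enzyme; 0% = enzyme with DMSO and 100% = no enzyme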
Mtb betalactam: beta-lactam sensitization of Mtb H37Rv, H37Rv; hit rate 0.27% among 330,000; M. tuberculosis H37Rv growth with meropenem, percent inhibition; inhibition, % at 25 µM; AID 434955, 2010; call rule not given here;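 further: growth measured after seven days incubation then overnight dye step; 0% = bacteria only wells and 100% = bacteria with antibiotic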
GDH-TPI counter-1: GDH-TPI coupling enzyme inhibitors, primary screen, artefact control for M. tuberculosis FBA inhibitor project, biochemical, absorbance, full deck; inhibition, % at 4.8 µM; GDH-TPI coupled enzyme counterscreen, NADH absorbance; hit rate 1.2% among 360,000; in the data active means inhibition above about 30%;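 further: 0% = DMSO wells and 100% = wells lacking the enzyme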
FBA Mtb inh: Mtb FBA enzyme inhibitors, primary screen, biochemical, fluorescence, strain H37Rv; Fructose-bisphosphate aldolase (Mycobacterium tuberculosis (strain ATCC 25618 / H37Rv)), …; purified M. tuberculosis FBA, fluorescence read-out; inhibition, % at 1 µM; hit rate 2.3% among 360,000; AID 588726, 2011;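 further: 0% = vehicle and 100% = reference inhibitor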
Mtb FBA confirm: M. tuberculosis aldolase blockers, biochemical, fluorescence, strain H37Rv, confirmation; hit rate 78% among 5,600; shares compounds with FBA Mtb inh; purified M. tuberculosis FBA, fluorescence read-out; inhibition, % at 1 µM; AID 651616, 2012;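 further: 0% = vehicle wells and 100% = reference inhibitor wells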
GDH-TPI counter-2: GDH-TPI coupling enzyme inhibitors, artefact control for M. tuberculosis FBA inhibitor project, biochemical, fluorescence, high throughput. shares compounds with FBA Mtb inh. GDH-TPI coupled enzyme counterscreen. inhibition, % at 1 µM. hit rate 81% among 5,600; in the data active means inhibition above about 10%
An asterisk follows results filed as active; u = inconclusive; x = no result shown; + = active, no number. Unless noted, no stated cut-off is given here; in the data, active means inhibition above about 27%; inactive means the rest.

SMILES | FadD28 FP inh | UGM FP inh | Rv3671c protease | Mtb betalactam | GDH-TPI counter-1 | FBA Mtb inh | Mtb FBA confirm | GDH-TPI counter-2
Cc1cc(OC(C)C(=O)NCc2ccncc2)c2c(C)c(C)c(=O)oc2c1 (stereo unspecified) | 0 | 0 | -7 | -7 | 7 | 103* | 57* | 49*
Cc1ccc(NC(=O)Cn2nc(C)c([N+](=O)[O-])c2C)cc1C | -3 | 1 | 3 | 11 | -2 | 36* | -5 | -6
CC1(C)Cc2nc(N3CCOCC3)c(C#N)cc2CO1 | -4 | 2 | -2 | 1 | -3 | 49* | 37* | 35*
CC1(C)CC(=O)C=C(Nc2cccc(F)c2)C1 | -2 | 0 | 1 | -1 | -1 | -3 | x | x
Cc1cc(C)cc(Cn2c3ccc(NC(=S)NCc4ccccc4F)cc3c(=O)n2C)c1 | -1 | x | x | x | 5 | 25 | x | x
c1ccc(CNc2cnccn2)cc1 | -3 | 1 | -5 | 6 | 14 | 69* | 108* | 93*
NC(=O)CSc1oc(-c2ccc(F)cc2)nc1S(=O)(=O)c1ccccc1 | -2 | 2 | 1 | 6 | 9 | 62* | 158* | 89*
O=C(Cc1ccc([N+](=O)[O-])cc1)OCc1ccc([N+](=O)[O-])cc1 | x | 1 | 1 | 6 | 1 | -1 | x | x
Cc1cc(N2CCOCC2)nc2ccc(NC(=O)CCC(=O)N3CCN(c4ccccc4F)CC3)cc12 | -2 | 1 | 5 | -4 | 16 | 50* | 76* | 55*
c1coc(-c2ccnc3nc(-n4cccc4)nn23)c1 | -7 | 0 | 1 | -4 | 4 | 3 | x | x
CCSc1nnc(-c2ccc(S(=O)(=O)N3CCOCC3)cc2)n1C | -2 | 2 | -1 | 0 | 10 | 30* | + | +
O=C1Nc2ccc(S(=O)(=O)NCCCO)c3cccc1c23 | -1 | 3 | x | -5 | 28 | 52* | 94* | 61*
Cc1ccc(-c2nnc(-c3ccc4c(c3)OCO4)o2)cc1 | -3 | -2 | 5 | 6 | 11 | 27* | 75* | 55*
O=C1OCCN1C(=O)[C@H]1[C@H](c2ccc(F)cc2)C(c2ccc(F)cc2)=NN1c1ccc(Br)cc1 | -3 | 3 | -11 | 94 | 16 | 10 | x | x
CCOc1ccc(N(Cc2cc3ccc(C)cc3[nH]c2=O)C(=O)COC)cc1 | 0 | 2 | 6 | -7 | 9 | -3 | x | x
CCCc1nc2oc3c(NCCCN(C)C)ncnc3c2c2c1CCCC2 | -9 | 0 | 0 | 2 | 10 | 61* | + | +
Cc1ccc(F)cc1C(=O)N1CCCCC1c1cc(C(=O)Nc2ccc(F)c(Cl)c2)no1 (stereo unspecified) | -5 | x | x | x | 5 | -3 | x | x
Cc1cc(NC(=O)Cn2c(=O)oc3ccccc32)no1 | -3 | 3 | -8 | -7 | -3 | 1 | x | x
COc1ccc(-c2cc(C(=O)N3CCN(c4ccccc4)CC3)c3ccccc3n2)cc1 | 1 | 2 | 5 | 81 | 14 | 30* | 4 | -8
O=c1c2ccccc2c2ccccc2c(=O)n1CC1CCCO1 (stereo unspecified) | -4 | 5 | 1 | 2 | 7 | 0 | x | x
O=C(O)CCS(=O)(=O)c1nc(-c2cccs2)cc(C(F)(F)F)n1 | -2 | 0 | -5 | x | 31* | 38* | 196* | 128*
O=C(NCC1CCCO1)c1cc2ccccc2[nH]1 (stereo unspecified) | -1 | 0 | 12 | -11 | 5 | 14 | x | x
CCc1nc2ccc(C(=O)NCCOc3ccc(OC)cc3)cn2c1N(C=O)Cc1ccc(OC)cc1 | -4 | x | x | x | -3 | -5 | x | x
Cc1nn2c(-c3ccccc3)c(-c3ccccc3)nc2[nH]c1=O | 1 | 1 | 1 | -4 | 17 | 8 | x | x
O=C(OCc1ccccc1)N1C=CCC[C@@H]1c1c(Cl)cccc1Br | -3 | x | x | x | x | 2 | x | x
SMILES | FadD28 FP inh | UGM FP inh | Rv3671c protease | Mtb betalactam | GDH-TPI counter-1 | FBA Mtb inh | Mtb FBA confirm | GDH-TPI counter-2
O=C(Cc1ccccc1)N/N=C/c1ccc(-c2ccc([N+](=O)[O-])cc2)o1 | -1 | 8 | -2 | 2 | 13 | -2 | x | x
COc1cccc(CNC(=O)Cn2nc(C)c([N+](=O)[O-])c2C)c1 | -2 | -2 | 3 | 3 | 6 | 0 | x | x
COc1ccc(C(=O)Oc2ccc3ccc(=O)oc3c2)cc1OC | -2 | 2 | 6 | 25 | 7 | 41* | 147* | 107*
CCCCN(CCCC)Cc1cc(=O)oc2cc(OC)ccc12 | 0 | x | x | x | x | 45* | + | +
CCOC(=O)c1sc(N)nc1C(F)(F)F | -3 | x | x | x | 18 | 0 | x | x
Cc1ccc(CNC(=O)CC[C@H]2O[C@@H](n3cc(C)c(=O)[nH]c3=O)C[C@@H]2O)o1 | -3 | x | x | x | x | -1 | x | x
COc1cc(/C=C/C(=O)NCC2CCCCC2)cc(OC)c1OC | -1 | -2 | 4 | 3 | 2 | 12 | x | x
COc1ccc(NC(=O)NNC(=O)c2ccc3ccccc3c2O)cc1OC | -4 | -2 | 6 | 3 | 9 | 36* | x | +
Cc1ccc(CN2CC(C(=O)Nc3ccc4c(C)cc(=O)oc4c3)CC2=O)cc1 (stereo unspecified) | 0 | 3 | -5 | -10 | 16 | 89* | 96* | 74*
Cc1cc(C(F)(F)F)c2c(N)c(C(=O)NC3CC3)sc2n1 | 1 | 1 | 1 | -14 | 14 | 4 | x | x
Cc1ccnn1-c1ccc(C(=O)NCc2ccccc2CN2CCOCC2)cc1 | -3 | -1 | 2 | -9 | 4 | 58* | + | +
CC(C)CN1C(=O)c2ccc(C(=O)Nc3ccccc3C(=O)O)cc2C1=O | 5 | 3 | -18 | -2 | 17 | -1 | x | x
CNC(=O)c1[nH]cnc1C(=O)Nc1cccc(OC)c1 | 0 | 2 | 0 | 63 | 8 | 71* | + | 199*
O=C(NC(=S)N1CCCCC1c1cccnc1)c1ccc(Br)cc1 (stereo unspecified) | -1 | -3 | -3 | 25 | 6 | 1 | x | x
COc1ccc2nc3oc(C(=O)N4CC(C)CC(C)C4)cc3cc2c1 (stereo unspecified) | -4 | -3 | -3 | 29 | 17 | 56* | -1 | -4
Cc1nc(-c2coc3c(CN(C)C)c(O)ccc3c2=O)cs1 | 0 | 2 | -6 | -7 | 20 | 42* | 6 | -3
